19 molecules from PubChem BioAssay (NCATS) can be followed below.

Where “and” joins values, the source holds several entries; their conditions need not be identical. Identical values can stand only once. A number with no mark means an inactive call. Inconclusive results are not listed. Calls of active or inactive are those of the source. The call rests on the fitted dose curve; in most records, active means well fitted curve in the direction sought with a large enough effect; inconclusive means small, poorly fitted or top-dose-only effect, or another doubt; inactive means no such curve, though single readings can be large; an effect the other way counts as inactive or inconclusive.

In assay [1] the target is Cytochrome P450 2C9 (Homo sapiens) (UniProt P11712). In words: qHTS Assay for Inhibitors and Substrates of Cytochrome P450 2C9 (AID 883). Further: nearly all actives have a fitted effect of over 60% in size. Further: potency means the concentration at half of the fitted maximal effect. On activity change, negative = inhibition: on the % scale 0 is the no-effect control and ±100 the full control effect. In a few lines:
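10nM CYP2C9 + 100uM Luciferin-H (=KM), 25mM KPO4; cpd 10 min 37C; NADPH regen, 60 min 37C; stop/detect with P450 Glo-Buffer 20 min; luminescence. Norm. to 57uM sulphaphenazole as full inhibition.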
On the technique in general: In qHTS, concentration-response curves come from the screen itself.

The target in assay [2] is Cytochrome P450 3A4 (Homo sapiens) (UniProt P08684). In words: qHTS Assay for Inhibitors and Substrates of Cytochrome P450 3A4 (AID 884). Further: nearly all actives have a fitted effect of over 50% in size. Further: potency means the concentration at half of the fitted maximal effect. On activity change, negative = inhibition: series mostly up to about 57 µM; on the % scale 0 is the no-effect control and ±100 the full control effect. In a few lines:
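Luminescent readout of luciferin produced by CYP3A4 (20 nM) dealkylation of Luciferin-PPXE, 25 uM (its KM). NADPH-driven reaction ran 60 min at RT after 10 min compound preincubation; data scaled to 57 uM ketoconazole as 100% inhibition.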

For assay [3] the target is unchanged. In words: qHTS Assay for Activators of Cytochrome P450 3A4 (AID 885). Further: nearly all actives have a fitted effect of over 65% in size. In a few lines: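 CYP3A4 activity: Luciferin-PPXE O-dealkylation, 25uM substrate, 200mM KPO4, RT throughout. Read-out is luciferase luminescence; higher values reflect activation.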
The target in assay [4] is Cytochrome P450 2C19 (Homo sapiens) (UniProt P33261). In words: qHTS Assay for Inhibitors and Substrates of Cytochrome P450 2C19 (AID 899). Further: nearly all actives have a fitted effect of over 60% in size. Further: potency means the concentration at half of the fitted maximal effect. In a few lines:
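Luminescent read-out of luciferin formed from Luciferin-H EGE (10uM, equal to KM). Enzyme 5nM in 50mM KPO4; compound added, 10 min at 37C, then NADPH regenerating system for 60 min at 37C. Full inhibition defined by 57uM ketoconazole.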

Assay [5] deals with Cytochrome P450 2D6 (Homo sapiens) (UniProt P10635). The assay can be described thus: qHTS Assay for Inhibitors and Substrates of Cytochrome P450 2D6 (AID 891).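 Further: luciferin methyl ether substrate demethylated by CYP2D6 with NADPH regeneration; on the % scale 0 is the no-effect control and ±100 the full control effect; nearly all actives have a fitted effect of over 60% in size.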 In a few lines:
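Luminescent read-out of luciferin formed by 5 nM human CYP2D6 demethylating 30 uM Luciferin-ME EGE (Km level) over 60 min at room temperature after NADPH regeneration addition. Data normalized to full inhibition by 1.43 uM quinidine.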

Chain of Cytochrome P450 2C9 (Homo sapiens) (P11712 whole entry, looked up): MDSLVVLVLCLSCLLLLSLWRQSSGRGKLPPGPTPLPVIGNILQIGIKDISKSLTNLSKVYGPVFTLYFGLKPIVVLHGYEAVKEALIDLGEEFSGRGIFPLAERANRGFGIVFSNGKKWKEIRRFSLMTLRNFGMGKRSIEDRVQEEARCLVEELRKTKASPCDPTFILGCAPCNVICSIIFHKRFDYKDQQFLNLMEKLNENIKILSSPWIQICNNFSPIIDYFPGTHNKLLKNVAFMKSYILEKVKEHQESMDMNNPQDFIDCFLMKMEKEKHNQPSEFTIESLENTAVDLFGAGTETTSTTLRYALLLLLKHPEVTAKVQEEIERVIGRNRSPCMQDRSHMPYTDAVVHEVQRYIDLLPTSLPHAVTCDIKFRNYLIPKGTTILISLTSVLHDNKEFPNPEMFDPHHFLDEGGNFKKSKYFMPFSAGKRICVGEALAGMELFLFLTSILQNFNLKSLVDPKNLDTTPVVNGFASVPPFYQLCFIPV
Chain of Cytochrome P450 2C19 (Homo sapiens) (P33261 whole entry, looked up): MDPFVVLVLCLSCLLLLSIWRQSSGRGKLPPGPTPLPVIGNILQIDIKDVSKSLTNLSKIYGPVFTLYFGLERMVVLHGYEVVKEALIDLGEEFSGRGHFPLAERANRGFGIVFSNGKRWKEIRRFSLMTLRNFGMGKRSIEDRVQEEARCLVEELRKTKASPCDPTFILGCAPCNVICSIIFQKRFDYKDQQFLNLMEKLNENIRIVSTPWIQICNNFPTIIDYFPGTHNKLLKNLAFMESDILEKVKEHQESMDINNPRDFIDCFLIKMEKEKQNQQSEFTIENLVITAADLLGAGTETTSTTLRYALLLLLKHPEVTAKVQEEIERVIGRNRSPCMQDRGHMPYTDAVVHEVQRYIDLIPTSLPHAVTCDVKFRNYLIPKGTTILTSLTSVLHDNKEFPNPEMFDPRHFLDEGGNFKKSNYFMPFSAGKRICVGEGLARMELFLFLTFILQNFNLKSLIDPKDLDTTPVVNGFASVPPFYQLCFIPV
Chain of Cytochrome P450 3A4 (Homo sapiens) (P08684 whole entry, looked up): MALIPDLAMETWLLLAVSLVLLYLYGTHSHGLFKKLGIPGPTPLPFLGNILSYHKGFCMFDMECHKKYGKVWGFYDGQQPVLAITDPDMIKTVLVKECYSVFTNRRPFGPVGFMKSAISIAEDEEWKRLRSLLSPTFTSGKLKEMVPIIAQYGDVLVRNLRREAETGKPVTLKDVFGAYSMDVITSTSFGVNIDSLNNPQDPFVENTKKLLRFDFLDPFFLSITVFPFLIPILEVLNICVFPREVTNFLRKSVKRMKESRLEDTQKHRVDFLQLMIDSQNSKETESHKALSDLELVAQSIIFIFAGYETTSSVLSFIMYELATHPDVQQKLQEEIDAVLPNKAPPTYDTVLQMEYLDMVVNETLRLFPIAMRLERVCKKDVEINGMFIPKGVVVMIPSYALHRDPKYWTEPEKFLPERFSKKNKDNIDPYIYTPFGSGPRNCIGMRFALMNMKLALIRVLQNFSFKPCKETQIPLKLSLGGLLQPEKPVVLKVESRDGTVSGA
Chain of Cytochrome P450 2D6 (Homo sapiens) (P10635 whole entry, looked up): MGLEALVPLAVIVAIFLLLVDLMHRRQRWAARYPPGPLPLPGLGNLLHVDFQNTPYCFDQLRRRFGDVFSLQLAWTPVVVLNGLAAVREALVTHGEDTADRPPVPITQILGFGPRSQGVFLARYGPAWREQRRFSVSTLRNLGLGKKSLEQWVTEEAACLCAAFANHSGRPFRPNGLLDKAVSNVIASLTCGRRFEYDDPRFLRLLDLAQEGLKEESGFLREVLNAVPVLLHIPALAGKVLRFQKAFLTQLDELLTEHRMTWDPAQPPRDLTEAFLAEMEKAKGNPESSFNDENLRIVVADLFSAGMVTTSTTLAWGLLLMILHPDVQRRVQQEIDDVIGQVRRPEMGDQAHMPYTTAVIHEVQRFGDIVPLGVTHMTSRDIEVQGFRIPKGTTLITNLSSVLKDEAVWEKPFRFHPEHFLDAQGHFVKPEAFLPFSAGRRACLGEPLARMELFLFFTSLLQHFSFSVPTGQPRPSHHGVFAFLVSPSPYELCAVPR

On to `COC(=O)[C@@H]1CC[C@H](C)[C@@H](c2ccc(C)cc2)N1C(=O)c1ccc(/C=N\O[C@@H](C)c2cn([C@H](CO)Cc3ccccc3)nn2)cc1`, for which the Potency is 3.16 µM (active) and 2.51 µM (active) in assay [1]; 1.26 µM (active) and 3.16 µM (active) in assay [2]; 3.98 µM (active) in assay [4]. For the same molecule, in assay [3], the activity change, positive = activation is -62.7% [at 11.4 µM] and -101% [at 11.4 µM].
For the molecule `Cc1cc(F)ccc1OC1C=CC(c2ccc3c(c2)OCO3)OC1CO` (stereo not given), the Potency in assay [1] and in assay [2] was 3.16 µM (active) each time. Moreover, the activity change, positive = activation in assay [3] is -72.5% [at 11.4 µM]. Further, the Potency entry in assay [4] is “inactive”.
On to `CC(=O)c1ccc(C2C=CC(Oc3ccc(-c4ccccc4)cc3)C(CO)O2)cc1` (stereo not given), for which the Potency in assay [1] was 3.98 µM (active). Moreover, the activity change, negative = inhibition in assay [2] was 0.0168% [at 11.4 µM]. Besides, the Potency result in assay [5] is “inactive”.
Turning to `COC(=O)C1=C(C)N(Cc2ccccc2)[C@]23O[C@](C(=O)OC)(C(=O)N2C1c1ccccc1)C(C(=O)OC)C3C(=O)OC` (stereo not given in full), the Potency result in assay [1], in assay [5] and in assay [4] was “inactive” each time. Moreover, in assay [2], the activity change, negative = inhibition was -20.8% [at 11.4 µM]. For the same molecule, the activity change, positive = activation in assay [3] was -46.5% [at 11.4 µM].
In the case of `CCCCc1nc2c(c3c1CC(C)OC3)CN(CCC(C)C)CC2` (stereo not given), the Potency result in assay [1] and in assay [4] was “inactive” in each case. For the same molecule, the Potency in assay [2] was 3.98 µM (active). In addition, the activity change, positive = activation in assay [3] is -60.1% [at 11.4 µM].
In the case of `CCOC(=O)OCC1C=C[C@H](c2cc(-c3ccccc3)ccc2O)C(c2ccc(C(C)=O)cc2)O1` (stereo not given in full), the Potency was 0.316 µM (active) in assay [1], 3.16 µM (active) in assay [2] and 3.16 µM (active) in assay [4]. Further, the activity change, positive = activation in assay [3] was -86.1% [at 11.4 µM].
As to `COC(=O)C/C=C\[C@@H](C)[C@@H](/C=N\O[C@@H](C)c1cc(-c2c(C)cc(C)cc2C)no1)NS(=O)(=O)c1ccc(C)cc1`, the Potency was 2.51 µM (active) in assay [1], 3.16 µM (active) in assay [2] and 3.16 µM (active) in assay [4]. The activity change, positive = activation in assay [3] is -103% [at 11.4 µM].
With `COC(=O)C1=C(C)N(Cc2ccccc2)C2=C3C(=O)CCCC3[C@@](O)(C(=O)OC)C(=O)N2C1c1ccccc1` (stereo not given in full), the Potency result in assay [1], in assay [5] and in assay [4] was “inactive” throughout. In addition, the activity change, negative = inhibition in assay [2] was -20% [at 11.4 µM]. For the same molecule, the activity change, positive = activation in assay [3] was -36% [at 11.4 µM].
Regarding `O=C1C=CC2(OCCCO2)C(Br)=C1`, the Potency entry in assay [1], in assay [5] and in assay [4] was “inactive” throughout. The activity change, negative = inhibition in assay [2] was -14% [at 11.4 µM].
Regarding `CC(=O)OCC1OC(C#Cc2ccc(F)cc2F)C=CC1OC(C)=O` (stereo not given), the figures for the Potency in assay [1], in assay [2] and in assay [4] were 5.01 µM (active), 3.16 µM (active) and 2.51 µM (active), respectively. The activity change, positive = activation in assay [3] is -91.4% [at 11.4 µM].
The like results for `C=C(C)C(O)/C=C/c1ccc(Br)cc1` (stereo not given) were, in that order, 3.16 µM (active), 3.98 µM (active), 0.02 µM (active) and -65.3% [at 11.4 µM].
As to `COC(=O)C1=C(C)N(Cc2ccccc2)C2=C3C(=O)OCCC3[C@@](O)(C(=O)OC)C(=O)N2C1c1ccccc1` (stereo not given in full), the Potency entry in assay [1], in assay [5] and in assay [4] was “inactive” each time. Besides, the Potency in assay [2] was 3.98 µM (active). The activity change, positive = activation in assay [3] was -61.3% [at 11.4 µM].
On to `CC1C=CCCOC1c1ccccc1` (stereo not given), for which the Potency result in assay [1] and in assay [5] was “inactive” in each case. In addition, in assay [2], the activity change, negative = inhibition was -13.6% [at 11.4 µM].
In the case of `CCCNC(=O)OC[C@H]1O[C@@H](CCO/N=C\[C@@H](NS(=O)(=O)c2ccc(C)cc2)[C@H](C)/C=C\CC(=O)OC)C=C[C@@H]1Oc1ccc(OC)cc1`, the Potency was 3.98 µM (active) in assay [1], 3.16 µM (active) in assay [2] and 3.16 µM (active) in assay [4]. Moreover, in assay [3], the activity change, positive = activation was -106% [at 11.4 µM].
`COC(=O)NC(CC(C)=O)c1ccc2c(c1)OCO2` (stereo not given): the Potency result in assay [1], in assay [5] and in assay [4] was “inactive” in each case. Besides, the Potency in assay [2] is 3.98 µM (active). The activity change, positive = activation in assay [3] was -67.3% [at 11.4 µM].
With `CC1(C)OC(C(O)(c2ccccc2)c2ccccc2)C(C(O)(c2ccccc2)c2ccccc2)O1` (stereo not given), the Potency entry in assay [1], in assay [5] and in assay [4] was “inactive” throughout. Besides, the Potency in assay [2] is 2.51 µM (active). Also, the activity change, positive = activation in assay [3] is -63.1% [at 11.4 µM].
Take `CCC(=O)[C@]12O[C@@]3(C4C(=O)OCCC41)N(Cc1ccccc1)C(C)=C(C(=O)OC)C(c1ccccc1)N3C2=O` (stereo not given in full): the Potency entry in assay [1], in assay [5] and in assay [4] was “inactive” each time. The Potency in assay [2] was 1.26 µM (active). In assay [3], the activity change, positive = activation was -106% [at 11.4 µM].
Turning to `OCC1OC(c2ccccc2)C=CC1Oc1cc(Cl)cc(Cl)c1` (stereo not given), the Potency entry in assay [1] and in assay [5] was “inactive” throughout. In addition, the activity change, negative = inhibition in assay [2] was 5.16% [at 11.4 µM].
For the molecule `COc1ccc(OC2C(O)COC2/C=C/C#Cc2ccc(F)cc2F)cc1` (stereo not given), the Potency in assay [1] was 2.51 µM (active); in assay [2], 3.98 µM (active) and 3.16 µM (active). Further, the activity change, positive = activation in assay [3] is -91.9% [at 11.4 µM] and -66.3% [at 11.4 µM]. For the same molecule, the Potency entry in assay [5] and in assay [4] was “inactive” in each case.
